In the library only some 4.8% were active in any assay of this set; here they are far more common.
ALR H2O2 inh = human ALR oxidase inhibition via reduced H2O2 | inhibition, % (no concentration beside the values) | P55789 | purified ALR, DTT oxidation, H2O2 HRP-luminol luminescence | 290,000 tested, 3.8% active;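 active = mean replicate inhibition above about 79%, with every replicate also reaching it, limit read from the data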
Target sequence (P55789 whole entry, looked up): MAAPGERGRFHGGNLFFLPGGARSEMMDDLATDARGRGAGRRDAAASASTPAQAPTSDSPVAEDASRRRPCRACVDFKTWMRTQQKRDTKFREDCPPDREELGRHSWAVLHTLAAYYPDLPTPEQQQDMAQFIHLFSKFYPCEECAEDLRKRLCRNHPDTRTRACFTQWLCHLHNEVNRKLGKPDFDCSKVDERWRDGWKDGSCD
AI-2 QS modul = modulates the Vibrio harveyi AI-2 quorum sensing system; Vibrio harveyi JMH597 AI-2 luminescence/OD600 ratio, 9 h; active compounds read low; strain lacks LuxN and CqsS sensors; 0 = neutral-control median; AID 2094; activity change, % at 7.5 µM; 300,000 tested, 0.4% active; in the data active = activity change below about -75%, passing the limit was not always enough;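 also: luminescence divided by OD600 gain over 9 h not by final OD600 alone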
HIF activator = HIF pathway transcriptional activation; U2OS HRE-luciferase reporter, luminescence; normalized: DMSO 0%, desferrioxamine 100%; activation, % at 7.5 µM (by protocol); 300,000 tested, 0.32% active;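 active = mean activation of at least 10% of the iron chelator positive control signal, with at least half of replicates also reaching 10%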
SUMO Mot1 rescue = blocks SUMOylation pathway, rescuing yeast Mot1-301 growth | S. cerevisiae Mot1-301 growth rescue, ATP luminescence, 38.5C; percent above DMSO median, 100 means doubled | growth rescue, % at 18.8 µM | 320,000 tested, 1% active | AID 2716;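 active = every valid replicate shows activation above 250% relative to neutral control wells; inactive = the rest, any valid replicate at or below 250%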;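 also: OY570 slx delta 5 strain wells were the positive control but not used for scaling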
Active calls of the source: *; u = inconclusive; x = no result shown.

SMILES	ALR H2O2 inh	AI-2 QS modul	HIF activator	SUMO Mot1 rescue
CCN1C/C(=C/c2ccc(OC)c(O)c2)C(=O)/C(=C/c2ccc(OC)c(O)c2)C1	98*	19	-7	-13
CCOC(=O)CSc1nc2sc3c(c2c(=O)n1-c1ccc(OCC)cc1)CCN(C)C3	94*	-11	-3	-12
COc1ccc(N2CCN(C(=O)C34CCC(C)(C(=O)C3)C4(C)C)CC2)cc1 (stereo unspecified)	44	9	0	13
CCn1c(CC(=O)Nc2ccccc2OC)nnc1SCC(=O)Nc1ccccc1F	93*	31	0	45
Cc1ccccc1-c1nc2c3ccccc3nc(=S)n2[nH]1	x	11	0	10
CC(=O)Nc1ccc(S(=O)(=O)N2CCc3cc4c(cc3C2)OCCCO4)cc1	-2	8	-1	-5
CCN(CC(=O)NCCc1ccc(S(N)(=O)=O)cc1)Cc1ccccc1	-7	26	0	19
CSc1ccccc1C(=O)Nc1ccccc1C	x	2	0	-11
CN(C)c1ccc(/C=N/NC(=O)CSc2ccccn2)cc1	99*	19	1	3
O=C(N/N=C/c1sc2ccccc2c1O)c1cccc2ccccc12	36	u	12*	-4
COc1cc(N=Nc2c(C)n(C)n(-c3ccccc3)c2=O)ccc1N	98*	20	0	6
COc1cccc(/C=C2\SC(=S)N(C(C)C(=O)NC3C=CS(=O)(=O)C3)C2=O)c1 (stereo unspecified)	62	15	0	5
COc1cccc(NC(=S)NNC(=O)c2ccccc2OC(F)F)c1	79*	39	0	-2
COc1cc(/C=C(/NC(=O)c2ccccc2)C(=O)Nc2ccccc2)c([N+](=O)[O-])cc1OC	-8	7	0	-2
Cc1ccc(C(=O)NC2CC(C)(C)NC(C)(C)C2)cc1C	99*	10	-11	-1
Nc1cc(C(F)(F)F)ccc1OCC1CCCO1 (stereo unspecified)	-14	-2	0	-5
Cc1ccccc1OCc1occc1C(=O)Nc1cccc(-n2cnnn2)c1	-20	13	3	-11
CC(=O)Cc1nsc(NC(=O)c2ccc(-c3cccc(C(F)(F)F)c3)o2)n1	x	1	1	26
Cc1cc(NS(=O)(=O)c2ccc(NC(=O)CSc3nc4ncccc4[nH]3)cc2)nc(C)n1	99*	20	0	17
COc1ccc(-c2nnc(SCC(=O)NCc3cccs3)n2C)cc1	x	17	0	59
COc1ccccc1NS(=O)(=O)c1cc(NC(=O)C2CCCO2)ccc1C (stereo unspecified)	-4	x	x	-16
Nc1nc(Nc2ccccc2)nc(NC2CCCCC2)c1[N+](=O)[O-]	4	23	1	-1
CCOc1cc(/C=C2/C(=O)NN(c3cccc(Cl)c3)C2=O)ccc1O	98*	14	0	10
Cc1cc(C)nc(NCC(O)CNc2ccccc2Cl)n1 (stereo unspecified)	92*	8	0	50
O=C(c1cc(O)c(O)c([N+](=O)[O-])c1)c1ccccc1F	98*	x	x	78
SMILES	ALR H2O2 inh	AI-2 QS modul	HIF activator	SUMO Mot1 rescue
Cc1oc(-c2ccccc2Cl)nc1CS(=O)CC(=O)NCCc1ccccc1 (stereo unspecified)	99*	8	0	-26
Cc1ccc(C(=O)NNC(=S)NC(=O)c2ccc(Cl)cc2)cc1	15	-127*	0	119
CCCCn1c(N)c(N(CCOC)C(=O)c2ccc3c(c2)OCCO3)c(=O)[nH]c1=O	-13	14	0	-13
Cc1ccc(C)c(NC(=O)CSc2c(C)n[nH]c2C)c1	96*	x	0	-7
Cc1cccc(NC(=O)c2cccc(N3C(=O)C4C5C=CC(C6CC56)C4C3=O)c2)c1 (stereo unspecified)	89*	15	0	0
NC(=O)CC(NC(=O)c1ccc(Br)cc1)c1ccc(NC2CCCCCCC2)c([N+](=O)[O-])c1 (stereo unspecified)	4	28	0	1
c1ccc(N/N=C2\CCCc3ccccc32)nc1	41	-2	3	x
O=C(COC(=O)/C=C/c1cc(Br)ccc1F)NC1CC1	2	x	x	13
Cc1ccc(C(=O)NNC(=O)c2n[nH]c(=O)c3ccccc23)cc1C	4	x	x	-4
CC(=O)N/N=C/c1cc(C)n(-c2ccc(Br)cc2)c1C	98*	9	-1	-12
Cc1cc(NC(=O)Cc2ccccc2[N+](=O)[O-])no1	-19	32	0	75
COC(=O)c1[nH]c2ccc(C)cc2c1NS(=O)(=O)c1ccc(F)cc1	79*	-1	0	-3
CCOC(=O)c1sc(NC(=O)CSC(=S)N2CCOCC2)nc1C	18	20	0	-11
Cc1nc2sc3c(c2c(=O)n1N)CCC3	5	8	0	-5
CC(=O)NC(c1ccco1)c1cc(F)c2cccnc2c1O (stereo unspecified)	-9	x	x	-1
Cn1ccnc1SCC(=O)Nc1ccc2ccccc2c1	11	37	0	246
CCN(CC)c1ccc(NC(=O)CN2C(=O)CC(C)(C)S(=O)(=O)c3ccccc32)c(C)c1	99*	39	x	-15
CC(=NCc1ccco1)c1c(C)[nH]n(-c2nc3ccccc3s2)c1=O	-17	13	-1	353*
CN1C(=O)NC(c2cccc([N+](=O)[O-])c2)C2=C1CCCC2=O (stereo unspecified)	-33	5	2	18
Oc1ccc(Br)cc1/C=N/Nc1ncc(-c2ccccc2)cn1	4	30	0	-4
CN(C)c1ccc(C2N(c3ccc(F)cc3)C(=O)C3CCCN32)cc1 (stereo unspecified)	97*	13	0	40
N#Cc1c(N)c(C(=O)c2ccccc2)n2c1CCC2	92*	14	0	-12
COCCn1c(SC(C(=O)Nc2cc(C)ccc2OC)c2ccccc2)nnc1-c1ccc(Cl)cc1 (stereo unspecified)	99*	36	0	28
Cc1ccc(C)c(Nc2nc(-c3ccncc3)nc3ccccc23)c1	2	14	1	-9
COc1ccc(-c2cn[nH]c2N)c(OC)c1	99*	11	0	-14
SMILES	ALR H2O2 inh	AI-2 QS modul	HIF activator	SUMO Mot1 rescue
CC(OC(=O)CNC(=O)c1ccc2ccccc2c1)C(=O)N(C)C1CCCCC1 (stereo unspecified)	x	-1	1	24
CN(C)c1cccc(C(=O)NC2CCCCCC2)c1	94*	10	3	-15
O=C(NC1CCCCC1)C1CCC(=O)N(Cc2cccc(C(F)(F)F)c2)C1 (stereo unspecified)	1	-4	-1	-5
Cn1nnnc1SCC(=O)Nc1ccc(C(=O)N2CCN(Cc3ccccc3F)CC2)cc1	x	x	x	23
CN(CC(=O)Nc1ccc(Cl)cc1F)C1=NS(=O)(=O)c2ccccc21	0	x	x	-6
CCN(CC)c1ccc(/C=N/NC(=O)Nc2ccccc2)cc1	34	15	1	-15
Cc1cc(C(=O)C(C)OC(=O)c2ccc(NC(=O)CC#N)cc2)c(C)n1-c1ccccc1 (stereo unspecified)	-8	-9	0	18
O=c1[nH]n2c(=O)c3c([nH]c2c1N=Nc1cccc(C(F)(F)F)c1)CCCC3	97*	39	1	345
